AC50 and activity, negative = inhibition data for 88 compounds are collected here from PubChem BioAssay AID1851 (National Center for Advancing Translational Sciences (NCATS), 2009).

The campaign covered roughly 16,000 compounds. About 5,800 (36%) were called active. Not shown: some 23% with an inconclusive outcome. Calls follow the shape of the dose curve; as a rule, active = well fitted curve in the direction sought with a large enough effect; inconclusive = small, poorly fitted or top-dose-only effect, or effect the other way; inactive = no such curve, though single readings can be large or run the other way. This is one part of the list.
% is scaled to controls: 0 for no effect and ±100 for the full control effect.

This test deals with Cytochrome P450 2C19 (Homo sapiens) (UniProt P33261). In words: Cytochrome panel assay with activity outcomes. Conditions: recombinant CYP, pro-luciferin dealkylation, luminescence, p450-cyp2c19; series mostly up to 57.1 µM.
Sequence of Cytochrome P450 2C19 (Homo sapiens) (P33261 whole entry, looked up): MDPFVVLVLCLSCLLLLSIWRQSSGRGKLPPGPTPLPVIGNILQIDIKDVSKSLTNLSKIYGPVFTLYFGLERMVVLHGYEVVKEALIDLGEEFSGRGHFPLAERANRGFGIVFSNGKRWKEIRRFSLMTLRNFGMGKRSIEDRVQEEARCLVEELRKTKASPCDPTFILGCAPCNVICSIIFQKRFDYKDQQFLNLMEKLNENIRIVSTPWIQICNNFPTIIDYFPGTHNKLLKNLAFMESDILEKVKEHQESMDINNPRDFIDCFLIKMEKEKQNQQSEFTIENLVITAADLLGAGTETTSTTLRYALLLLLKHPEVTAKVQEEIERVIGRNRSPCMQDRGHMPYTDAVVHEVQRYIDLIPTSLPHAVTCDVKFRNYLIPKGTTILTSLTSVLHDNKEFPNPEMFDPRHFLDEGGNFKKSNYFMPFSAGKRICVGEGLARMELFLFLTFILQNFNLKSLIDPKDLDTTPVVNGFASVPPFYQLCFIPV
A word on the AC50: it is the concentration at which the activity in the assay is half-maximal. With `O=C(N/N=C/c1ccc(Br)s1)c1ccccc1[N+](=O)[O-]`, the AC50 was 12.6 µM (active).

Regarding `CCOc1cc(CNCCCN2CCOCC2)cc(Br)c1OCC(=O)Nc1cccc(C(F)(F)F)c1`, the AC50 entry was “inactive”.

Consider `O=C(c1ccncc1)N1CCC2(CC1)CCN(c1ncccn1)CC2`, for which the half-maximal activity concentration (AC50) is 2.51 µM (active).

For `CC(C)(C)C(=O)[C@H]([C@@H](c1ccccc1)N1CCOCC1)N1CCOCC1`, the activity, negative = inhibition is 27.5% [at 11.4 µM] (inactive).

Turning to `N#Cc1ccc(CN2CCC3(CC2)CCN(C(=O)c2cc(C(F)(F)F)cc(C(F)(F)F)c2)CC3)cc1`, the AC50 result was “inactive”.

For the compound `COc1ccc2c3c(ccc2c1)N[C@H](C(=O)O)CC3`, the activity, negative = inhibition is 3.64% [at 11.4 µM] (inactive).

In the case of `CC(C)CN(CC#N)CC(C)C`, the activity, negative = inhibition was 2.34% [at 11.4 µM] (inactive).

In the case of `COc1cccc(-c2cc(C(F)(F)F)nc(N3CCN(c4ccccc4)CC3)n2)c1`, the AC50 is 8.91 µM (active).

Turning to `O=C(O)c1[nH]c2c([N+](=O)[O-])cc([N+](=O)[O-])cc2c1C(=O)O`, the activity, negative = inhibition is 39.2% [at 11.4 µM] (inactive).

With `N=C1C(c2nc(-c3ccc(F)cc3)cs2)=C(O)CN1CCCN1CCOCC1`, the half-maximal activity concentration (AC50) is 25.1 µM (active).

In the case of `c1ccc(NN(Cc2cnccn2)c2ccccc2)cc1`, the AC50 was 2 µM (active).

On to `CN(C)C(=O)c1ccc(-c2cc(NCc3ccccc3)ncn2)cc1`, for which the AC50 result is “inactive”.

With `CC1CCN(S(=O)(=O)c2ccc3c(c2)C(=NO)c2cc(S(=O)(=O)N4CCC(C)CC4)ccc2-3)CC1`, the AC50 was 4.47 µM (active).

Consider `CCC1C(=O)OCC1Cc1cncn1C` (stereo not drawn), for which the AC50 is 7.94 µM (active).

Turning to `CS(=O)(=O)N1CCC2(CC1)CN(C(c1ccccc1)c1ccccc1)C2`, the AC50 entry is “inactive”.

Take `O=c1c(-c2cccs2)nc2cnc(Nc3ccccc3)nc2n1C[C@H]1CCCO1`: the AC50 result was “inactive”.

As for `CC(=O)Nc1nc2ccccc2n1Cc1ccccc1`, the AC50 was 22.4 µM (active).

In the case of `Cc1ccc(S(=O)(=O)NC(=O)NN2C[C@H]3CCC[C@@H]3C2)cc1`, the activity, negative = inhibition was -36.1% [at 25.6 µM] (inactive).

As to `O=C(c1ccc(F)cc1)C1CCN(CCCCc2ccccc2)CC1`, the AC50 entry is “inactive”.

In the case of `COc1ccccc1N1CCN(C[C@@H](C(=O)NC(C)(C)C)c2ccccc2)CC1`, the AC50 entry is “inactive”.

Take `CC(C)(C)c1ccc(C(=O)c2c[nH]c(C(=O)NCCCn3ccnc3)c2)cc1`: the half-maximal activity concentration (AC50) was 0.1 µM (active).

Consider `CCN(CC)C(=O)N1CCN(C)CC1`, for which the AC50 entry is “inactive”.

With `Cc1cccc(/C=N\Nc2cn[nH]c(=O)c2Cl)c1`, the AC50 was 10 µM (active).

On to `O=C(c1cccc(F)c1)N1CCC[C@@]2(CCN(C(c3ccccc3)c3ccccc3)C2)C1`, for which the AC50 entry was “inactive”.

With `O=C(O)c1c(Br)c(Br)c(Br)c(Br)c1C1c2ccc(O)cc2Oc2cc(O)ccc21`, the activity, negative = inhibition is -94.3% [at 11.4 µM] (inactive).

With `CCOC(=O)c1ccc(OC(=O)CCCCCN=C(N)N)cc1`, the AC50 result was “inactive”.

As for `COCC(=O)N1CCC2(CC1)CN(C(=O)Nc1ccc(OC)cc1)C2`, the AC50 result was “inactive”.

Consider `O=C(c1cc(C(F)(F)F)cc(C(F)(F)F)c1)N1CCC[C@@]2(CCN(c3ncccn3)C2)C1`, for which the AC50 result is “inactive”.

As to `N[C@@H](C(=O)O)c1ccc(C(=O)O)c(O)c1`, the AC50 result was “inactive”.

`CCCn1c(CC)nc([N+](=O)[O-])c1S(=O)(=O)c1ccccc1`: the half-maximal activity concentration (AC50) was 14.1 µM (active).

On to `CCOc1ccc(/C(O)=C2/C(=O)C(=O)N(CCCn3ccnc3)C2c2cccs2)cc1Cl` (stereo not drawn), for which the AC50 is 14.1 µM (active).

As for `Oc1ccccc1CNCc1ccccc1O`, the activity, negative = inhibition was -44.5% [at 11.4 µM] (inactive).

`CN(CCCNC(=O)C1CCC(=O)N1Cc1ccccc1Cl)c1ccccc1` (stereo not drawn): the half-maximal activity concentration (AC50) was 10 µM (active).

With `Cc1nc2ccccn2c1/C(O)=C1\C(=O)C(=O)N(CCCn2ccnc2)C1c1ccncc1` (stereo not drawn), the AC50 entry was “inactive”.

Consider `CN(C)c1ccc(/C=C2\SC(=S)N(Nc3ncc(C(F)(F)F)cc3Cl)C2=O)cc1`, for which the half-maximal activity concentration (AC50) is 20 µM (active).

Turning to `CCOc1ccc(OCc2ccc(C(=O)N3CCc4ccccc4C3)o2)cc1`, the AC50 is 5.62 µM (active).

Regarding `COc1cccc(C2=CC(c3ccccc3)n3nnnc3N2)c1` (stereo not drawn), the AC50 is 0.158 µM (active).

For `O=C(Nc1ccccc1)c1cc(-n2cnnc2)ccc1Cl`, the AC50 entry is “inactive”.

As to `Cc1noc(C)c1-c1nc(NCc2cccs2)c2ccccc2n1`, the AC50 entry is “inactive”.

As for `COc1ccc(C(=O)N2CCC3(CCN(C(=O)Nc4cccc(F)c4)CC3)CC2)cc1`, the AC50 result was “inactive”.

With `CC(C)C(O)(C#CCN1CCCC1)c1ccccc1` (stereo not drawn), the half-maximal activity concentration (AC50) was 10 µM (active).

`COc1ccc(-c2nc3cnc(N4CCOCC4)nc3n(C[C@H]3CCCO3)c2=O)cc1`: the AC50 entry is “inactive”.

For the compound `CCOC(=O)Nc1ccc2c(c1)N(C(=O)CCN1CCOCC1)c1ccccc1S2`, the AC50 entry is “inactive”.

Take `COc1ccc2[nH]cc(CCNc3ccnc(-c4c(C)noc4C)n3)c2c1`: the concentration at half-maximal activity (AC50) was 1.58 µM (active).

As to `CCN(CC)c1ccc(NC(=O)CN2CCN(c3ccccc3F)CC2)cc1`, the AC50 was 14.1 µM (active).

Consider `CSc1cccc(NC(=O)Cn2cccc2)c1`, for which the concentration at half-maximal activity (AC50) is 6.31 µM (active).

On to `CCNc1ncc2nc(-c3cc(F)cc(F)c3)c(=O)n(-c3ccc(OC)cc3)c2n1`, for which the AC50 result was “inactive”.

Turning to `O=C(c1cnccn1)N1CCC[C@@]2(CCN(Cc3cc(C(F)(F)F)cc(C(F)(F)F)c3)C2)C1`, the AC50 result is “inactive”.

On to `CC(=O)O[C@]1(C(C)=O)CC[C@@H]2[C@@H]3C=C(C)C4=CC(=O)CC[C@@]4(C)[C@H]3CC[C@]21C`, for which the AC50 entry is “inactive”.

For `Cc1cc2c(s1)CCCCC(=O)N2`, the concentration at half-maximal activity (AC50) is 22.4 µM (active).

Turning to `Cc1cc(NC(=O)c2ccc(S(=O)(=O)N(C)C)cc2)n(-c2ccccn2)n1`, the AC50 result is “inactive”.

As to `O=C(CSCc1c(Cl)cccc1Cl)NCc1cccnc1`, the half-maximal activity concentration (AC50) is 3.55 µM (active).

On to `COc1cccc(C(=O)N(Cc2ccccc2)Cc2cc3cc4c(cc3[nH]c2=O)OCCO4)c1`, for which the AC50 was 15.8 µM (active).

Regarding `CC(C)NC[C@@H](O)COc1ccc(CCOCC2CC2)cc1`, the AC50 result was “inactive”.

In the case of `C#CCCCO/N=C1/C[C@@H](O)[C@@H](O)[C@@H]2[C@H]3C(=O)N(c4ccc(F)cc4F)C(=O)[C@@H]3CC[C@H]12`, the activity, negative = inhibition is 14.9% [at 11.4 µM] (inactive).

Turning to `CON/C=C(\C=Nc1ccccc1)c1ncc(C(F)(F)F)cc1Cl`, the AC50 was 3.55 µM (active).

Consider `O=C(Nc1ccc2nc(-c3ccc(Br)o3)[nH]c2c1)c1ccco1`, for which the AC50 was 22.4 µM (active).

Consider `O=c1oc2c(CN3CCOCC3)c(O)ccc2c2ccccc12`, for which the concentration at half-maximal activity (AC50) was 14.1 µM (active).

For the compound `CC(C)CC(C(=O)OCC(=O)Nc1ncc(Cl)cc1Cl)N1C(=O)c2ccccc2C1=O` (stereo not drawn), the AC50 was 2.24 µM (active).

Regarding `CC(C)NC(=O)N1CCCC2(CCN(C(=O)c3csnn3)CC2)C1`, the AC50 result is “inactive”.

`CCC/C=C(\CCC)C(NS(=O)(=O)c1cccs1)c1ccc(C(=O)OC)cc1` (stereo not drawn): the AC50 is 0.794 µM (active).

For `CO/N=C(\C(=O)N[C@@H]1C(=O)N2C(C(=O)O)=C(COC(C)=O)CS[C@@H]12)c1csc(N)n1`, the activity, negative = inhibition was -19% [at 25.6 µM] (inactive).

For `CCCCCCCCCCCCCCCC[N+](C)(C)CCN(Cc1ccc(OC)cc1)c1ncccn1`, the activity, negative = inhibition is -43.8% [at 25.6 µM] (inactive).

Regarding `Cn1c([N+](=O)[O-])cnc1COC(N)=O`, the AC50 result is “inactive”.

Turning to `CCN1C(=O)[C@H]2[C@H]3[C@H](O)[C@H](O)C/C(=N/NC(=O)OCc4ccccc4)[C@H]3CC[C@@H]2C1=O`, the activity, negative = inhibition was -7.17% [at 11.4 µM] (inactive).

As for `CC(C)CC(C(=O)NCC1CCCO1)N(C(=O)Cn1nnc(-c2ccc(F)cc2)n1)c1ccccc1F` (stereo not drawn), the concentration at half-maximal activity (AC50) is 25.1 µM (active).

Take `c1ccc([C@H](CCN2CCCC2)c2ccccn2)cc1`: the activity, negative = inhibition was -19.9% [at 11.4 µM] (inactive).

Turning to `O=C(CC1C(=O)NCCN1C(=S)Nc1ccccc1)Nc1ccc2c(c1)OCCO2` (stereo not drawn), the half-maximal activity concentration (AC50) was 11.2 µM (active).

In the case of `COc1ccc(CNc2ncnc3ccc(-c4ccoc4)cc23)c(OC)c1`, the concentration at half-maximal activity (AC50) was 7.94 µM (active).

As to `COc1ccc(/C=N/NC(=S)NC2CCS(=O)(=O)C2)cc1OC` (stereo not drawn), the AC50 entry was “inactive”.

Turning to `CS(=O)(=O)N1CCC2(CC1)CN(C(=O)Nc1cccc(C#N)c1)C2`, the AC50 entry is “inactive”.

With `COCC(=O)Nc1c(I)c(C(=O)NC[C@@H](O)CO)c(I)c(C(=O)N(C)C[C@@H](O)CO)c1I`, the activity, negative = inhibition was -21.5% [at 25.6 µM] (inactive).

Regarding `O=C(CSc1ccc(Cl)cc1)Nc1cccc(NC(=O)c2ccco2)c1`, the AC50 is 2.51 µM (active).

Regarding `CN1Cc2c(C(=O)OC(C)(C)C)ncn2-c2ccsc2C1=O`, the AC50 was 1.26 µM (active).

As for `Cn1c(=O)n2n(c1=O)[C@H]1[C@H](O)[C@H]3O[C@@H]3/C(=N/OC[C@@H](O)COCc3ccco3)[C@@H]1CC2`, the activity, negative = inhibition was -21.1% [at 11.4 µM] (inactive).

Regarding `CCCCc1nc(SCC(=O)Nc2ncccn2)n[nH]1`, the AC50 result is “inactive”.

For the compound `N#Cc1cccc(NC(=O)N2CC[C@@]3(CCCNC3)C2)c1`, the AC50 result was “inactive”.

As for `CCNc1ncc2nc(-c3cc(F)cc(F)c3)c(=O)n(C[C@H]3CCCO3)c2n1`, the AC50 entry was “inactive”.

For the compound `CNc1cc(OC)c(C(=O)N[C@@H]2CCN(Cc3ccccc3)[C@H]2C)cc1Cl`, the AC50 entry is “inactive”.

With `Cc1oc(-c2ccccc2F)nc1CSCC(=O)NCc1ccc2c(c1)OCO2`, the AC50 is 1.78 µM (active).

With `CCOC(=O)CSC1=C(C#N)C(c2sccc2C)C(C(C)=O)=C(C)N1` (stereo not drawn), the AC50 was 1.78 µM (active).

For `COc1ccc(O[C@H]2C=C[C@@H](c3ccccc3)O[C@@H]2CO/N=C(\C)CCN2CCCCc3nc(C)c(C)cc32)cc1`, the AC50 was 2.51 µM (active).

On to `Oc1c(C(O)(c2ccccc2)c2ccc3ccccc3c2O)ccc2ccccc12`, for which the AC50 was 0.794 µM (active).

As for `O=C(/C=C/c1ccc(Br)cc1)NC1CCCCCC1`, the AC50 result is “inactive”.

As for `CCOC(=O)N1CCN(c2nc(-c3cccs3)cc(C(F)(F)F)n2)CC1`, the AC50 is 3.98 µM (active).

For `CS[C@]12C(=O)C[C@]3(C)[C@@H](CC[C@@]3(O)C(=O)CO)[C@@H]1CCC1=CC(=O)CC[C@]12C`, the AC50 was 3.16 µM (active).

With `CCOc1ccc(Cc2nccc3cc(OCC)c(OCC)cc23)cc1OCC`, the AC50 entry is “inactive”.

In the case of `O=C(O)C1(C(=O)O)CCN(S(=O)(=O)c2ccccc2)CC1`, the activity, negative = inhibition is 16.2% [at 11.4 µM] (inactive).
